Source: PubChem BioAssay (NCATS)
Inconclusive results are not listed. Calls of active or inactive are those of the source. Unless noted, calls follow the shape of the full dose curve.

How the values were obtained:
[1] = NS1 protein of Zika virus - qHTS assay to identify small molecule inhibitors in human HEK 293 cells (AID 1347053; active = well fitted curve in the direction sought with a large enough effect; an effect the other way counts as inactive or inconclusive; also: series mostly up to about 46 µM; nearly all actives have a fitted effect of over 55% in size)
In short: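 TR-FRET signal from two anti-ZIKV NS1 antibodies quantified NS1 in HEK 293 cells 24 h after MR766 infection at MOI = 0.5; compounds were added 1 h before virus. Uninfected cells and infected cells defined the NS1 normalization range.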

[2] = qHTS for Inhibitors of the Functional Ribonucleoprotein Complex (vRNP) of Lassa (LASV) Arenavirus: LASV Primary Screen - GLuc reporter signal (AID 1347082; calls by dose curve; tested in HEK293 reporter line; also: series mostly up to about 57 µM; nearly all actives have a fitted effect of over 60% in size)
[3] = qHTS for Inhibitors of the Functional Ribonucleoprotein Complex (vRNP) of Lassa (LASV) Arenavirus: Viability assay - alamar blue signal for LASV Primary Screen (AID 1347083; calls by dose curve; tested in HEK293 reporter line; also: nearly all actives have a fitted effect of over 80% in size; also: potency is read from the fitted curve at half-maximal effect)
[4] = qHTS for Inhibitors of the Functional Ribonucleoprotein Complex (vRNP) of Lymphocytic Choriomeningitis Arenaviruses (LCMV): Viability assay - alamar blue signal for LCMV Primary Screen (AID 1347085; calls by dose curve; tested in HEK293 reporter line; also: nearly all actives have a fitted effect of over 80% in size; also: potency is read from the fitted curve at half-maximal effect)
[5] = target: Nucleoprotein (Lymphocytic choriomeningitis virus (strain Armstrong)) (UniProt P09992); assay: qHTS for Inhibitors of the Functional Ribonucleoprotein Complex (vRNP) of Lymphocytic Choriomeningitis Arenaviruses (LCMV): LCMV Primary Screen - GLuc reporter signal (AID 1347086); also: series mostly up to about 57 µM; nearly all actives have a fitted effect of over 70% in size
[6] = qHTS of pediatric cancer cell lines to identify multiple opportunities for drug repurposing: Primary screen for TC32 cells (AID 1347089; active = well fitted curve in the direction sought with a large enough effect; an effect the other way counts as inactive or inconclusive; also: nearly all actives have a fitted effect of over 60% in size)
In short: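 Measured quantity: luminescence from CellTiter-Glo, reflecting metabolically active TC32 cells following 48 h of compound. Curves came straight from multi-point titrations, with 8 or 11 points in primary and 11 in confirmatory screening.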

[7] = qHTS of pediatric cancer cell lines to identify multiple opportunities for drug repurposing: Primary screen for DAOY cells (AID 1347090; active = well fitted curve in the direction sought with a large enough effect; an effect the other way counts as inactive or inconclusive; also: nearly all actives have a fitted effect of over 55% in size; also: potency is read from the fitted curve at half-maximal effect)
In short: (§1)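 Eight- or eleven-point concentration series, 48 h treatment at 37 degrees C in growth media; readout CellTiter-Glo luminescence. Potency and efficacy were taken from the concentration-response curves.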

[8] = qHTS of pediatric cancer cell lines to identify multiple opportunities for drug repurposing: Primary screen for A673 cells (AID 1347092; active = well fitted curve in the direction sought with a large enough effect; an effect the other way counts as inactive or inconclusive; also: nearly all actives have a fitted effect of over 45% in size; also: potency is read from the fitted curve at half-maximal effect)
In short: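 Cells are plated, rested 5 h, dosed by pintool, incubated 48 h, then lysed with CellTiter-Glo and read by luminescence. DMSO is the neutral control; bortezomib at 2.3 uM final is the positive control.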

[9] = qHTS of pediatric cancer cell lines to identify multiple opportunities for drug repurposing: Primary screen for BT-37 cells (AID 1347094; active = well fitted curve in the direction sought with a large enough effect; an effect the other way counts as inactive or inconclusive; also: series mostly up to about 57 µM)
In short: (§2)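 ATP-based luminescence (CellTiter-Glo) quantifies viability after a 48-hour exposure. Compounds are dosed across 8 or 11 final concentrations; DMSO and 2.3 µM bortezomib serve as controls.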

[10] = qHTS of pediatric cancer cell lines to identify multiple opportunities for drug repurposing: Primary screen for SK-N-MC cells (AID 1347093; active = well fitted curve in the direction sought with a large enough effect; an effect the other way counts as inactive or inconclusive; also: series mostly up to about 46 µM)
In short: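 Metabolically active cells were quantified by ATP-dependent luminescence (CellTiter-Glo, 15 min at room temperature) following 48 h treatment. Cells had been plated at 500-1,000 per well and settled for 5 h beforehand.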

[11] = qHTS of pediatric cancer cell lines to identify multiple opportunities for drug repurposing: Primary screen for NB-EBc1 cells (AID 1347095; active = well fitted curve in the direction sought with a large enough effect; an effect the other way counts as inactive or inconclusive)
In short: as §2

[12] = qHTS of pediatric cancer cell lines to identify multiple opportunities for drug repurposing: Primary screen for SJ-GBM2 cells (AID 1347091; active = well fitted curve in the direction sought with a large enough effect; an effect the other way counts as inactive or inconclusive)
In short: as §1

Measured: Potency

Nucleoprotein (Lymphocytic choriomeningitis virus (strain Armstrong)), sequence (P09992 whole entry, looked up): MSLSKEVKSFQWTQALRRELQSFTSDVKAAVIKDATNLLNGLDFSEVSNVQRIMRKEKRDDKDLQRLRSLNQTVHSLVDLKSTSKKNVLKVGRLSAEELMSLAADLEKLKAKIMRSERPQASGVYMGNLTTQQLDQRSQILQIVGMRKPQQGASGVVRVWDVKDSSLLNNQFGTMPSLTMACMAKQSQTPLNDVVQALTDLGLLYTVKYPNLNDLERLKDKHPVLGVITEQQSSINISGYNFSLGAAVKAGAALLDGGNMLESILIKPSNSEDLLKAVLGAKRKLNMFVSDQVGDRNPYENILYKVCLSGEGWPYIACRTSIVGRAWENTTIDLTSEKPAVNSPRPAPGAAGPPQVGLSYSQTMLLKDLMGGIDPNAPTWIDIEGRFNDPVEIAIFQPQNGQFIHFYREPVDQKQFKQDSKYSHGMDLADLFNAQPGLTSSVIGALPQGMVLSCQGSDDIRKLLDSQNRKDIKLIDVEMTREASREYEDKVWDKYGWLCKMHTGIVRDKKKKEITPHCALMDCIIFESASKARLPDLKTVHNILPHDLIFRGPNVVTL

C[C@]12CC[C@@H]3c4ccc(OC(=O)N(CCCl)CCCl)cc4CC[C@H]3[C@@H]1CC[C@@H]2O
inactive: [1] | [2] | [3] | [4] | [5] | [6] | [7] | [8] | [9]

CC(C(=O)O)c1ccc2c(c1)CC(=O)c1ccccc1S2 (stereo unspecified)
inactive: [2] | [3]

C[C@]12CC[C@H]3[C@@H](CCC4=CC(=O)CC[C@@H]43)[C@@H]1CC[C@@H]2OC(=O)CCc1ccco1
inactive: [1] | [2] | [3] | [4] | [5] | [6] | [7] | [8] | [10] | [9] | [11]

O=C1c2ccccc2C(=O)C1C(=O)C(c1ccccc1)c1ccccc1
inactive: [1] | [2] | [3] | [4] | [5] | [9]
active: [7] 26.6 µM

CCN(CC)C(=O)[C@@H]1C=C2c3cccc4[nH]cc(c34)C[C@H]2N(C)C1
inactive: [1] | [2] | [4] | [5] | [6] | [7] | [12]
active: [8] 56.6 µM

Cc1nc2ccc(CN(C)c3ccc(C(=O)N[C@@H](CCC(=O)O)C(=O)O)s3)cc2c(=O)[nH]1
inactive: [2]

CS(=O)(=O)c1ccc([C@@H](O)[C@@H](CF)NC(=O)C(Cl)Cl)cc1
inactive: [2] | [3] | [4] | [5]

CO[C@H]1C[C@@H]2CC[C@@H](C)[C@@](O)(O2)C(=O)C(=O)N2CCCC[C@@H]2C(=O)O[C@H]([C@@H](C)C[C@@H]2CC[C@H](O)[C@H](OC)C2)CC(=O)[C@H](C)C=C(C)[C@@H](O)[C@@H](OC)C(=O)[C@H](C)C[C@H](C)C=CC=CC=C1C
inactive: [2]
active: [3] 0.0027 µM | [4] 0.0122 µM

CC(=O)O[C@@H]1C(=O)O[C@@H]2[C@H]1OC(=O)[C@@H]2OC(C)=O
inactive: [2] | [3] | [4] | [5]

C[C@H]1C[C@@H]2[C@H]([C@@H](O)C[C@@]3(C)[C@H]2CC[C@]3(O)C(=O)CO)[C@@]2(C)C=CC(=O)C=C12
inactive: [2] | [3] | [4] | [5]

OCCOCCN1CCN(C2=Nc3ccccc3Sc3ccccc32)CC1
inactive: [2] | [3] | [4] | [5]

CCCCCCCC/C=C\CCCCCCCC(=O)NCc1ccc(O)c(OC)c1
inactive: [2] | [3] | [4] | [5]

CCCCC(O)/C=C(C)/C=C/C=C/C(=O)N1CCCC1=O (stereo unspecified)
inactive: [2] | [3] | [4] | [5]

Cc1c(NC(=O)c2cccnc2)c(=O)n(-c2ccccc2)n1C
inactive: [2] | [3] | [4] | [5]

NC/C=C/C(=O)O
inactive: [2] | [3] | [4] | [5]

NC(=O)c1ccccc1O
inactive: [2] | [3] | [4] | [5]

O=C(Nc1ccc(Cl)c(Cl)c1)C1CC1
inactive: [2] | [3] | [4] | [5]

Nc1ncnc2nc[nH]c12
inactive: [2] | [3] | [4] | [5]

Cc1c(I)c(=O)n(-c2ccccc2)n1C
inactive: [2] | [3] | [4] | [5]

C/C(=C(\CCO)SS/C(CCO)=C(\C)N(C=O)Cc1cnc(C)nc1N)N(C=O)Cc1cnc(C)nc1N
inactive: [2] | [3] | [4] | [5]

C#C[C@]1(O)CC[C@H]2[C@@H]3CCC4=CC(=O)CC[C@@H]4[C@H]3CC[C@@]21CC
inactive: [2] | [3] | [4] | [5]

N=C(N)N
inactive: [2] | [3] | [4] | [5]

Cc1cc(CCCOc2c(C)cc(-c3noc(C(F)(F)F)n3)cc2C)on1
inactive: [2] | [3] | [4] | [5]

FC(F)(F)c1ccccc1-n1ccnc1
inactive: [2] | [3] | [4] | [5]

Cc1ccccc1C(=O)N1CC/C(=N\OS(=O)(=O)O)c2ccc(Cl)cc21
inactive: [2] | [3] | [4] | [5]

CC(=O)Nc1ccc(S(=O)(=O)Nc2cc(C)on2)cc1
inactive: [2] | [3] | [4] | [5]

CC(C)C[C@H]1C(=O)N2CCC[C@H]2[C@]2(O)O[C@](NC(=O)[C@@H]3C=C4c5cccc6[nH]c(Br)c(c56)C[C@H]4N(C)C3)(C(C)C)C(=O)N12
inactive: [2] | [3] | [4] | [5]

CCOC(=O)NNc1ccc(N(CC)CC(C)O)nn1 (stereo unspecified)
inactive: [2] | [3] | [4] | [5]

Cc1ccc(C(=O)C(=O)O)cc1C
inactive: [2] | [3] | [4] | [5]

COc1ccc(NS(=O)(=O)c2ccc(N)cc2)nn1
inactive: [2] | [3] | [4] | [5]

COc1ccc(C2C(=O)c3ccccc3C2=O)cc1
inactive: [2] | [3] | [4] | [5]

O=C(O)c1ccccc1C(=O)Nc1ccc(S(=O)(=O)Nc2nccs2)cc1
inactive: [2] | [3] | [4] | [5]
